Source: PubChem BioAssay (Tox21)
Inconclusive results are not listed. Activity calls are given as the source filed them. Unless noted, calls follow the shape of the dose curve; as a rule, active = well fitted curve in the direction sought with a large enough effect in the repeat runs; inconclusive = weak or mixed curves; inactive = no such curve, though single readings can be large; an effect the other way counts as inactive or inconclusive.

Assays:
[1] = qHTS assay to identify small molecule antagonists of the androgen receptor (AR) signaling pathway using the MDA cell line in the presence of 0.5 nM R1881 - cell viability counter screen (AID 1259242); settings: MDA-kb2 viability, CellTiter-Fluor protease fluorescence, 16 h; series mostly up to 92.4 µM; also: nearly all actives have a fitted effect of over 45% in size; also: potency is read from the fitted curve at half-maximal effect
Summary of the method: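 MDA-kb2 cells (human breast carcinoma, stably carrying MMTV-luciferase reporter) were exposed to compounds with 0.5 nM R1881 (final) for 16 hr at 37C, 0% CO2; viability then read as live-cell protease fluorescence (CellTiter-Fluor, 30 min) in the same wells.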

[2] = biological target: Androgen receptor (Homo sapiens) (UniProt P10275); experiment: qHTS assay to identify small molecule antagonists of the androgen receptor (AR) signaling pathway using the MDA cell line in the presence of 0.5 nM R1881 (AID 1259243); settings: MDA-kb2 MMTV-luciferase, R1881 0.5 nM, 16 h; series mostly up to 92.4 µM; also: nearly all actives have a fitted effect of over 50% in size; also: potency is read from the fitted curve at half-maximal effect
Androgen receptor (Homo sapiens), sequence (P10275 whole entry, looked up): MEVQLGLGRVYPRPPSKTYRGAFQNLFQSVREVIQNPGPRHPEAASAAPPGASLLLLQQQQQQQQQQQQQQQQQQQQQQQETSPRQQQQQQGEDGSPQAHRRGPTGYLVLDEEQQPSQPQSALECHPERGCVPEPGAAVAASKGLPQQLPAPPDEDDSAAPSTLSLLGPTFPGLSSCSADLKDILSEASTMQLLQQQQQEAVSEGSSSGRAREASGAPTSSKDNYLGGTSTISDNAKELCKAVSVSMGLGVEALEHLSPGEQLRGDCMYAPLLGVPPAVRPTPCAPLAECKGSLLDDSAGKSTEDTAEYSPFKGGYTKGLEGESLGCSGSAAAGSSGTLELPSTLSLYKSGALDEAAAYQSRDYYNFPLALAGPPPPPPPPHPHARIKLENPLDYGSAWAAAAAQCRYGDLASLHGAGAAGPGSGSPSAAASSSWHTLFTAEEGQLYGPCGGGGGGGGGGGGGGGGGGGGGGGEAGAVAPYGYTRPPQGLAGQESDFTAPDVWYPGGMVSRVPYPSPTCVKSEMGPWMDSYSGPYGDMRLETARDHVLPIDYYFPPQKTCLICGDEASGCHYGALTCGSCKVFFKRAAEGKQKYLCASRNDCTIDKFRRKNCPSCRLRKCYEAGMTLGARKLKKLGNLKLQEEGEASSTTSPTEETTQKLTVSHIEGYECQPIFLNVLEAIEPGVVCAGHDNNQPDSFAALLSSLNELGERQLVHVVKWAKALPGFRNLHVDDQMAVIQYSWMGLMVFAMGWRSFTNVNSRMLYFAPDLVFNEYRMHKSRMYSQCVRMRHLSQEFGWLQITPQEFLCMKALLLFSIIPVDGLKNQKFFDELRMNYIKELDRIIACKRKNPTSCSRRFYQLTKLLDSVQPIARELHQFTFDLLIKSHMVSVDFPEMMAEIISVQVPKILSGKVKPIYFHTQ
Summary of the method: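 MDA-kb2 human breast carcinoma cells carrying an MMTV-luciferase reporter (AR- and GR-responsive) were plated, rested 5 hr at 37C, dosed with compounds, then stimulated with 0.5 nM R1881 (final) for 16 hr; luminescence was read after ONE-Glo.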

[3] = biological target: Estrogen receptor (Homo sapiens) (UniProt P03372); experiment: qHTS assay to identify small molecule antagonists of the estrogen receptor alpha (ER-alpha) signaling pathway using the BG1 cell line in the presence of 0.1 nM 17-beta-estradiol (AID 1259244); settings: VM7Luc4E2 (BG1) ERE-luciferase, antagonist mode, 0.1 nM E2, 22 h; series mostly up to 92.4 µM; also: nearly all actives have a fitted effect of over 50% in size; also: potency is read from the fitted curve at half-maximal effect
Estrogen receptor (Homo sapiens), sequence (P03372 whole entry, looked up): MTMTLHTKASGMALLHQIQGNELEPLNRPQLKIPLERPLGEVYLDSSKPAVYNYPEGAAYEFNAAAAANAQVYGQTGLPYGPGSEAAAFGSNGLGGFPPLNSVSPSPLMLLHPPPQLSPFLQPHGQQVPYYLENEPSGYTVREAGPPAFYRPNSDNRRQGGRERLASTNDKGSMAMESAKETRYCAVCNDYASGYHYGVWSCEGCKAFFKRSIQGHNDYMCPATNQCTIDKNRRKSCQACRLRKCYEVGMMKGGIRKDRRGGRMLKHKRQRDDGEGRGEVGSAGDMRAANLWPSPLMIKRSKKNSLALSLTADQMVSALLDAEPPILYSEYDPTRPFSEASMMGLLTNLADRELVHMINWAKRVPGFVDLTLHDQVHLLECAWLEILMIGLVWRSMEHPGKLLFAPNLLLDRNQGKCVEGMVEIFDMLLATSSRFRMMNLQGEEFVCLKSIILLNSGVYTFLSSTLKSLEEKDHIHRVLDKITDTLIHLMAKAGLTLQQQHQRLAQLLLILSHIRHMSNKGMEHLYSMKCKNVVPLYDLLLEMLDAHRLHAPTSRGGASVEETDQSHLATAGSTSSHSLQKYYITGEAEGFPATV
Summary of the method: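 VM7Luc4E2 cells (endogenous full-length ER-alpha, stable 4xERE-luciferase) were grown 5 days in phenol red-free medium with charcoal-stripped FBS, then exposed 22 h at 37C to compounds plus 0.1 nM (final) 17beta-estradiol; ONE-Glo luminescence read-out.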

[4] = qHTS assay to identify small molecule HDAC inhibitors - cell viability counter screen (AID 1259365); settings: HCT-116 viability, CellTiter-Glo ATP luminescence, 2 h; series mostly up to 92.4 µM; also: nearly all actives have a fitted effect of over 50% in size
Summary of the method: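 Wild-type HCT-116 cells, 1,500/well, cultured overnight, then compound-treated 2 h at 37 C. Viability measured as ATP luminescence with CellTiter-Glo after 30 min at room temperature.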

[5] = qHTS assay to identify small molecule agonists of the sonic hedgehog signaling (Shh) pathway - cell viability counter screen (AID 1259366); settings: NIH/3T3 Gli1-Luc viability, CellTiter-Fluor, 24 h; series mostly up to 92.4 µM; also: nearly all actives have a fitted effect of over 50% in size; also: potency is read from the fitted curve at half-maximal effect
Summary of the method: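 NIH/3T3-derived Gli1-Luc reporter cells, 2,000 per well, received compound after 4 h and were treated about 23 h at 37C. Viability measured in the same wells by CellTiter-Fluor fluorescence after 1 h.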

[6] = qHTS assay to identify small molecule antagonists of the sonic hedgehog signaling (Shh) pathway - cell viability counter screen (AID 1259367); settings: NIH/3T3 Gli1-Luc viability, CellTiter-Fluor, 24 h; series mostly up to 92.4 µM; also: nearly all actives have a fitted effect of over 55% in size; also: potency is read from the fitted curve at half-maximal effect
Summary of the method: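 Using CellTiter-Fluor, viability of Gli1-Luc reporter 3T3 cells is read by fluorescence in the wells used for the Shh luciferase assay. Treatment lasts 23 hr with conditioned medium, then reagent 1 hr at 37C.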

[7] = qHTS assay to identify small molecule agonists of the sonic hedgehog signaling (Shh) pathway (AID 1259368; calls by dose curve; also: nearly all actives have a fitted effect of over 15% in size); settings: NIH/3T3 Gli1-Luc reporter, luciferase, 24 h; series mostly up to 92.4 µM
Summary of the method: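 NIH/3T3-derived 3T3Gli1-Luc cells carrying a stably integrated Gli1 response element–firefly luciferase reporter were plated, left 4 hr at 37 C, then given compounds in DMSO for 24 hr. Luminescence was read 30 min after adding luciferase reagent.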

[8] = qHTS assay to identify small molecule antagonists of the sonic hedgehog signaling (Shh) pathway (AID 1259369; calls by dose curve; also: nearly all actives have a fitted effect of over 45% in size; also: potency is read from the fitted curve at half-maximal effect); settings: NIH/3T3 Gli1-Luc reporter, Shh antagonist, luminescence 24 h; series mostly up to 92.4 µM
Summary of the method: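 NIH/3T3-derived 3T3Gli1-Luc cells with stably integrated Gli1-Luc reporter were preincubated 4hr at 37 C, then given compounds in DMSO plus Shh conditioned medium and incubated 24hr. Firefly luciferase luminescence read after 30min reagent at room temperature.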

[9] = qHTS assay to identify small molecule HDAC inhibitors (AID 1259364); settings: HCT-116 HDAC-Glo I/II luminescence, 2 h; series mostly up to 92.4 µM; also: top concentration of the series differs between compounds; nearly all actives have a fitted effect of over 45% in size
Summary of the method: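 Wild-type HCT-116 cells were plated overnight, exposed to compounds for 2 h at 37 °C, then given HDAC-Glo class I/II luminogenic reagent for 30 min at room temperature before luminescence was read.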

Measured: Potency

COc1ccc([N+](=O)[O-])cc1O
not listed: [9]
inactive: all other assays above

CC(C)(O)c1cnn2c(-c3ccc(F)c(-c4c(F)cccc4C#N)c3)cnc2n1
active: [2] 61.1 µM | [8] 4.33 µM
inactive: [1] | [9] | [4] | [7]

CC(=[OH+])/C=C(/C)[O-].CC(=[OH+])/C=C(\C)[O-].CC(=[OH+])/C=C(\C)[O-].[Al]
not listed: [2] | [7]
inactive: all other assays above

Fc1cccc(Cl)c1CCl
not listed: [2] | [7]
inactive: all other assays above

CC(C)OS(C)(=O)=O
not listed: [2]
inactive: all other assays above

CC(C)(C)c1cc([N+](=O)[O-])cc(C(C)(C)C)c1O
inactive: [9] | [4] | [5] | [7]
active: [1] 13.7 µM | [3] 6.11 µM | [8] 3.06 µM

CCCCCCCCCCCCCCC(Br)C(=O)O (configuration not stated)
not listed: [2] | [7]
inactive: all other assays above

Cc1cc(C)c(C2=C(OC(=O)CC(C)(C)C)C3(CCCC3)OC2=O)c(C)c1
not listed: [2]
inactive: all other assays above

CCCCCCCCCCCCCN1CC(C)OC(C)C1 (configuration not stated)
inactive: [1] | [3] | [9] | [4] | [6]

Clc1ccc(-c2ccccc2)cc1
not listed: [2] | [6] | [7]
inactive: all other assays above

Oc1ccc(I)cc1
not listed: [2] | [8]
inactive: all other assays above

CCCCCCCCCCBr
not listed: [2]
inactive: all other assays above

C=CC(=O)N(C)C
not listed: [2] | [8]
inactive: all other assays above

ClC1=C(Cl)[C@]2(Cl)[C@H]3[C@H]([C@H]4C=C[C@H]3C4)[C@@]1(Cl)C2(Cl)Cl
not listed: [2]
inactive: all other assays above

COC[C@H](C)N(C(=O)CCl)c1c(C)csc1C
not listed: [2] | [7]
inactive: all other assays above

CC(C)(C)c1ccc(CSc2cnn(C(C)(C)C)c(=O)c2Cl)cc1
inactive: [9] | [4] | [5] | [7]
active: [1] 0.0686 µM | [3] 0.0154 µM

COC(=O)N(C(=O)N1COC2(C(=O)OC)Cc3cc(Cl)ccc3C2=N1)c1ccc(OC(F)(F)F)cc1 (configuration not stated)
not listed: [2] | [6] | [8]
inactive: all other assays above

Oc1ccccc1Br
not listed: [2] | [8]
inactive: all other assays above

O=CC(Br)(Br)Br
inactive: [3] | [9] | [4]
active: [1] 43.1 µM | [5] 24.3 µM | [6] 60.9 µM

ClCc1ccc(Cl)cc1Cl
not listed: [2]
inactive: all other assays above

O=[N+]([O-])c1ccc(Oc2ccc(C(F)(F)F)cc2[N+](=O)[O-])cc1
active: [8] 61.1 µM
not listed: [2] | [7]
inactive: all other assays above

CCc1cc(C)cc(CC)c1-c1c(OC(=O)C(C)(C)C)n2n(c1=O)CCOCC2
active: [5] 27.3 µM | [6] 15.4 µM
not listed: [2] | [8]
inactive: all other assays above

COCC(=O)N(c1c(C)cccc1C)[C@H](C)C(=O)OC
not listed: [2]
inactive: all other assays above

CC(C)OC(=O)C(O)(c1ccc(Cl)cc1)c1ccc(Cl)cc1
not listed: [2] | [6] | [8]
inactive: all other assays above

CC(=[OH+])/C=C(/C)[O-].CC(=[OH+])/C=C(\C)[O-].CC(=[OH+])/C=C(\C)[O-].[Fe]
not listed: [2]
inactive: all other assays above

CCCCCCCCCCCCBr
not listed: [2] | [7]
inactive: all other assays above
